The record followed here is PubChem BioAssay (NCI).

Each structure is given as a SMILES string. Where “and” joins values, the source holds several entries; their conditions need not be identical. Identical values can stand only once. Compounds without any hit were thinned out: in the full panel of roughly 83,000, 20% have a hit.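 Activity criterion: percent growth below 10, measured after cells in 96-well plates were exposed to a single compound concentration for 48 hours.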 Values without a mark were called inactive. Calls of active or inactive are those of the source.

Among the test systems are NCI-H23 lung; NCI-H226 lung; NCI-H322M lung; HOP-62 NSCLC; NCI-H460 lung; NCI-H522 lung; A549/ATCC NSCLC; 786-0 renal; DU-145 prostate; K-562 leukemia; MALME-3M melanoma; MDA-MB-231 breast; RXF 393 renal; SF-268 CNS; SF-295 CNS; SF-539 CNS; UACC-257 melanoma; M14 melanoma.
Common to all, as to experiment: NCI-60 one-dose screen, 48 h (100 = growth as untreated, 0 = no growth, -100 = all killed)
A further assay has as its system HOP-92 NSCLC. The note with it: 10 µM unless noted.
The test system of a further assay is COLO 205 colon. As to conditions: 10 µM unless noted.

In the case of `O=C(O)c1c(Cl)c(Cl)c(Cl)c(Cl)c1-c1c2cc(I)c(=O)c(I)c-2oc2c(I)c(O)c(I)cc12`, the growth is 103% and 91.8% and 101% in the assay on NCI-H23 lung (10 µM); -60% (active) in the assay with NCI-H23 lung (100 µM); 113% and 99.1% and 94.4% in the assay with NCI-H226 lung (10 µM); 25.9% in the assay with NCI-H226 lung (100 µM); 108% and 109% and 78.1% in the assay on NCI-H322M lung (10 µM); 36.3% in the assay on NCI-H322M lung (100 µM). Further, the growth is 108% and 104% and 125% in the assay with HOP-62 NSCLC (10 µM); -66.5% (active) with HOP-62 NSCLC (100 µM); 102% and 115% and 98.1% in the assay with NCI-H460 lung (10 µM); 98.8% in the assay on NCI-H460 lung (100 µM); 107% and 97.2% and 57% in the assay on NCI-H522 lung (10 µM); -61% (active) with NCI-H522 lung (100 µM). Also, the growth in the assay with A549/ATCC NSCLC (10 µM) was 103% and 106% and 96.4%; in the assay with A549/ATCC NSCLC (100 µM), 25.2%; in the assay on 786-0 renal (10 µM), 109% and 115% and 112%; in the assay on 786-0 renal (100 µM), 8.48% (active); in the assay with DU-145 prostate (10 µM), 93.5% and 95.2% and 112%; in the assay with DU-145 prostate (100 µM), 59%. Moreover, the growth was 112% and 113% and 92.3% in the assay on K-562 leukemia (10 µM); -33.1% (active) in the assay on K-562 leukemia (100 µM); 110% and 56.4% with MALME-3M melanoma (10 µM); -11.9% (active) in the assay on MALME-3M melanoma (100 µM); 94.7% and 102% and 104% in the assay on MDA-MB-231 breast (10 µM); -39.7% (active) with MDA-MB-231 breast (100 µM). The growth in the assay on RXF 393 renal (10 µM) is 92.5% and 90.9% and 57.7%; with RXF 393 renal (100 µM) it was -78.9% (active); in the assay on SF-268 CNS (10 µM) it was 88.2% and 78.4% and 96.9%; in the assay with SF-268 CNS (100 µM) it was 19.8%; with SF-295 CNS (10 µM), 100% and 98.8% and 96.3%; in the assay with SF-295 CNS (100 µM), 15.3%. The growth in the assay on SF-539 CNS (10 µM) is 95.4% and 96.5% and 77.9%; in the assay with SF-539 CNS (100 µM), -67.5% (active); in the assay on UACC-257 melanoma (10 µM), 115% and 117% and 90.6%; in the assay with UACC-257 melanoma (100 µM), 22.9%; with M14 melanoma (10 µM), 104% and 95.6% and 119%; in the assay with M14 melanoma (100 µM), 69.7%.

Regarding `O=C(/C=C/c1cccc(Cl)c1)c1ccccc1`, the growth in the assay with NCI-H23 lung (10 µM unless noted) was 95.5% and 97.5%; in the assay with NCI-H226 lung (10 µM unless noted), 94.2% and 74.4%; in the assay on NCI-H322M lung (10 µM unless noted), 90.7% and 81.9%; in the assay with HOP-62 NSCLC (10 µM unless noted), 112% and 89.9%; with NCI-H460 lung (10 µM unless noted), 101% and 95.9%; in the assay with HOP-92 NSCLC it was 88.1%. Further, the growth in the assay with NCI-H522 lung (10 µM unless noted) was 82.3% and 48.4%; in the assay with A549/ATCC NSCLC (10 µM unless noted), 83.6% and 86.7%; in the assay on 786-0 renal (10 µM unless noted), 88.3% and 77.5%; in the assay on COLO 205 colon, 115% and 105%; with DU-145 prostate (10 µM unless noted) it was 101% and 87.6%; in the assay with K-562 leukemia (10 µM unless noted), 28.7% and 46.5%. Moreover, the growth in the assay on MALME-3M melanoma (10 µM unless noted) is 104%; in the assay with MDA-MB-231 breast (10 µM unless noted) it was 105% and 89.2%; in the assay on RXF 393 renal (10 µM unless noted), 85.4%; in the assay with SF-268 CNS (10 µM unless noted) it was 99.9% and 98.4%; with SF-295 CNS (10 µM unless noted) it was 93.9% and 95.8%; in the assay on SF-539 CNS (10 µM unless noted) it was 105% and 97.9%. Further, the growth with UACC-257 melanoma (10 µM unless noted) is 100% and 94.4%; in the assay with M14 melanoma (10 µM unless noted), 86.8% and 83%.

For `Cc1ccnc2c1ccc1c(C)ccnc12`, the growth in the assay with NCI-H23 lung (10 µM unless noted) was 21.7%; with NCI-H226 lung (10 µM unless noted) it was 17.4%; in the assay on NCI-H322M lung (10 µM unless noted) it was 19%; in the assay with HOP-62 NSCLC (10 µM unless noted) it was 6.08% (active); in the assay on NCI-H460 lung (10 µM unless noted), 5.29% (active); in the assay on HOP-92 NSCLC, 44.7%. For the same molecule, the growth is 11.8% in the assay with NCI-H522 lung (10 µM unless noted); 8.87% (active) with A549/ATCC NSCLC (10 µM unless noted); 6.29% (active) with 786-0 renal (10 µM unless noted); 4.27% (active) in the assay with COLO 205 colon; 27.4% in the assay with DU-145 prostate (10 µM unless noted); 12% with K-562 leukemia (10 µM unless noted). The growth in the assay with MALME-3M melanoma (10 µM unless noted) is 19.1%; in the assay with MDA-MB-231 breast (10 µM unless noted), 31.9%; with RXF 393 renal (10 µM unless noted) it was 26.2%; with SF-268 CNS (10 µM unless noted), 22.8%; with SF-295 CNS (10 µM unless noted), 18.3%; with SF-539 CNS (10 µM unless noted), -3.71% (active). Moreover, the results for the growth with UACC-257 melanoma (10 µM unless noted) and with M14 melanoma (10 µM unless noted) were 2.29% (active) and -11.5% (active), respectively.

Take `CCCCCCCCCCCCCCCC[N+](C)(CCO)Cc1cnc[nH]1` (stereo unspecified): the growth in the assay on NCI-H23 lung (10 µM unless noted) is -3.12% (active); in the assay with NCI-H226 lung (10 µM unless noted), -4.89% (active); with NCI-H322M lung (10 µM unless noted) it was 20.3%; in the assay with HOP-62 NSCLC (10 µM unless noted), -64.2% (active); in the assay on NCI-H460 lung (10 µM unless noted), -93.3% (active); in the assay with HOP-92 NSCLC it was -55.8% (active). For the same molecule, the growth in the assay on NCI-H522 lung (10 µM unless noted) was -72.2% (active); in the assay with A549/ATCC NSCLC (10 µM unless noted), -36.1% (active); in the assay on 786-0 renal (10 µM unless noted) it was -40.1% (active); in the assay on COLO 205 colon, -100% (active); in the assay with DU-145 prostate (10 µM unless noted), -32% (active); in the assay with K-562 leukemia (10 µM unless noted), -61.6% (active). The growth in the assay on MALME-3M melanoma (10 µM unless noted) is -3.54% (active); in the assay on MDA-MB-231 breast (10 µM unless noted), -54.9% (active); in the assay with RXF 393 renal (10 µM unless noted) it was -44.7% (active); in the assay with SF-268 CNS (10 µM unless noted), -66.1% (active); with SF-295 CNS (10 µM unless noted), -31.7% (active); in the assay on SF-539 CNS (10 µM unless noted) it was -54.3% (active). The growth in the assay on UACC-257 melanoma (10 µM unless noted) is -34.5% (active); in the assay with M14 melanoma (10 µM unless noted) it was -41.9% (active).

Take `C/C=C1\SC(=S)NC1=O`: the growth with NCI-H23 lung (10 µM unless noted) is 98.5%; with NCI-H226 lung (10 µM unless noted), 103%; with NCI-H322M lung (10 µM unless noted), 108%; with HOP-62 NSCLC (10 µM unless noted), 100%; with NCI-H460 lung (10 µM unless noted), 107%; in the assay on HOP-92 NSCLC, 94.2%. In addition, the growth in the assay with NCI-H522 lung (10 µM unless noted) was 103%; in the assay on A549/ATCC NSCLC (10 µM unless noted), 99.7%; in the assay on 786-0 renal (10 µM unless noted), 97.8%; in the assay on COLO 205 colon it was 104%; with DU-145 prostate (10 µM unless noted), 110%; in the assay on K-562 leukemia (10 µM unless noted), 117%. Also, the growth was 92.9% in the assay with MALME-3M melanoma (10 µM unless noted); 96.9% in the assay on MDA-MB-231 breast (10 µM unless noted); 114% with RXF 393 renal (10 µM unless noted); 103% in the assay on SF-268 CNS (10 µM unless noted); 102% in the assay on SF-295 CNS (10 µM unless noted); 93.9% with SF-539 CNS (10 µM unless noted). In addition, the growth in the assay with UACC-257 melanoma (10 µM unless noted) was 95%; in the assay on M14 melanoma (10 µM unless noted) it was 97.5%.
